High-throughput results from PubChem.
POLK inh = qHTS for Inhibitors of Polymerase Kappa. purified Pol kappa, fluorescent DNA synthesis assay, 10 min. hit rate 0.53% among 400,000. Potency, µM (highest dose often 107 µM), actives largely listed as inhibitors. DNA polymerase kappa (Homo sapiens), Q9UBT6
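First, compounds were pin-transferred onto 10 nM Pol kappa. After 15 min at room temperature, substrate was added to 50 nM final. Fluorescence was then measured kinetically at 0 and 10 min.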
POLI inh = qHTS for Inhibitors of Polymerase Iota; DNA polymerase iota (Homo sapiens), Q9UNA4; Pol iota fluorescent replication assay, 10 min; Potency, µM (titrated, usually from 115 µM), most hits filed as inhibitors; hit rate 1% among 390,000; AID 588590, 2011
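Pol iota at 10 nM preincubated 15 min with compounds at room temperature; reaction started with fluorescent substrate, 50 nM final. Fluorescence read kinetically at 0 and 10 min; buffer-only wells as negative control.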
TDP1 inh = qHTS Assay for Inhibitors of Tyrosyl-DNA Phosphodiesterase (TDP1); recombinant TDP1, AlphaScreen DNA substrate cleavage; Tyrosyl-DNA phosphodiesterase 1 (Homo sapiens), Q9NUW8; hit rate 0.28% among 350,000; Potency, µM (titrated, usually from 130 µM), most hits filed as inhibitors; further: nearly all actives have a fitted effect of over 40% in size
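Signal: AlphaScreen proximity between streptavidin donor and anti-FITC acceptor beads on intact substrate. Reaction: Tdp1 1 nM, substrate 15 nM final, 5 min RT after 15 min compound preincubation.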
Pol beta inh = qHTS Assay for Inhibitors of DNA Polymerase Beta; Potency, µM (series often up to 114 µM), usual class: inhibitors; Pol beta primer extension/strand displacement, fluorescence kinetic; P06746; hit rate 1.3% among 340,000
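Reaction started by 50 nM substrate onto compound-treated Pol beta (10 nM, 15 min preincubation, room temperature); plates read at 0 min and 10 min. Normalized concentration-effect data fitted by four-parameter Hill equation.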
FEN1 inhibitor = qHTS Assay for the Inhibitors of Human Flap endonuclease 1 (FEN1) | Recombinant FEN1 flap cleavage, fluorescence, 15 min | Potency, µM (series often up to 114 µM), usual class: inhibitors | hit rate 0.35% among 390,000 | AID 588795, 2011; further: nearly all actives have a fitted effect of over 65% in size
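Quantitative HTS format: each compound was titrated, incubated with 10 nM nuclease for 15 min at room temperature, then challenged with flap substrate at 50 nM final. Signal change over 15 min gave concentration–effect curves.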
POLH inh = qHTS for Inhibitors of Polymerase Eta. DNA polymerase eta (Homo sapiens), Q9Y253. recombinant Pol eta, fluorescent DNA replication assay. Potency, µM (titrated, usually from 114 µM), usual class: inhibitors. hit rate 1.2% among 390,000. AID 588591, 2011
Target sequence (Q9Y253 whole entry, looked up): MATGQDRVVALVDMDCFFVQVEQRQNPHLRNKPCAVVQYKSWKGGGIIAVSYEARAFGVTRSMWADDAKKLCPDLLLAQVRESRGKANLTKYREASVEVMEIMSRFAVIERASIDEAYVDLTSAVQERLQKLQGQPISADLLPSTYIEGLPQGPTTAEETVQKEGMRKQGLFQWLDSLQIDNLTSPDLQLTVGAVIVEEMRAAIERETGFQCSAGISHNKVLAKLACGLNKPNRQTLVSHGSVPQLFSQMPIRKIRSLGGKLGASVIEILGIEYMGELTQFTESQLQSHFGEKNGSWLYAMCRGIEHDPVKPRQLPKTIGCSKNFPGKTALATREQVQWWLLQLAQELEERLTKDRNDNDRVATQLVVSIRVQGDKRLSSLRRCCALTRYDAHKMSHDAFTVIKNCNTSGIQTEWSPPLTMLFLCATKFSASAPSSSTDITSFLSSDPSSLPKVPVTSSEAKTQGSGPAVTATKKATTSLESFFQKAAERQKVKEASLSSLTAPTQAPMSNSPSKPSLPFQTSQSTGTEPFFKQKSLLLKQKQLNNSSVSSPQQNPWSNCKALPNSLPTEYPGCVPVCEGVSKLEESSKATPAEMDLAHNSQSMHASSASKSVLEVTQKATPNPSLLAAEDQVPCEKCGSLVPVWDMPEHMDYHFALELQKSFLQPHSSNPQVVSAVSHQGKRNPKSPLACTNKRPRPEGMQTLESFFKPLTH
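Fluorescent replication assay: 50 nM final substrate added after a 15 min room-temperature compound preincubation with 10 nM enzyme. Signal taken at 0 min and again at 10 min.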
A number is an active result; [ ] = another dose, or the depositor's remark. In the library only some 2.4% were active in any assay of this set; here they are far more common. The call rests on the fitted dose curve; in most records, active means well fitted curve in the direction sought with a large enough effect; inconclusive means small, poorly fitted or top-dose-only effect, or another doubt; inactive means no such curve, though single readings can be large; an effect the other way counts as inactive or inconclusive.

Screening NS(=O)(=O)c1ccc(CCNc2nc3c(-c4cccc(F)c4)nnn3c3ccccc23)cc1 returned POLK inh inactive, POLI inh inactive, TDP1 inh inactive, Pol beta inh inactive, FEN1 inhibitor inactive and POLH inh inconclusive.
Cc1noc(C)c1C(=O)N1CCC[C@@]2(CCN(C(=O)NC(C)C)C2)C1 was read as POLK inh inactive.
COc1ccc(C(=O)O)cc1COc1ccc(NC(C)=O)cc1 was read as TDP1 inh inactive.
`COc1ccc(C(=O)COC(=O)/C=C/c2ccccc2)cc1` gave POLK inh inactive, POLI inh inactive, TDP1 inh inactive, Pol beta inh inactive, FEN1 inhibitor inactive and POLH inh inactive.
`COc1cc(OC)c(/C=C/c2cc3c4ccccc4ccc3[n+](C)c2)c(OC)c1` gave POLK inh inactive, POLI inh inactive and FEN1 inhibitor inconclusive.
`NS(=O)(=O)c1ccc(CCNC(=O)c2cc3ccccc3s2)cc1` gave POLK inh inconclusive, POLI inh 22.4µM, Pol beta inh 44.7µM, FEN1 inhibitor inconclusive and POLH inh 28.2µM.
`O=C(O)CCC(=O)N1CCc2cc(S(=O)(=O)N3CC=C(c4ccccc4)CC3)ccc21` gave POLK inh inconclusive, POLI inh inconclusive, Pol beta inh 22.4µM, FEN1 inhibitor inactive and POLH inh inconclusive.
`Cc1ccccc1CNC(=O)C1CCCN(c2nnc(C)c3c(C)n(-c4ccccc4)nc23)C1` (configuration not stated) gave POLK inh inactive, POLI inh inactive, TDP1 inh 79µM, Pol beta inh inconclusive, FEN1 inhibitor inconclusive and POLH inh inconclusive.
Cc1ccc(-c2cn(-c3cccc(Cl)c3)c(S(=O)(=O)CC(=O)Nc3cccc(C)c3)n2)cc1 was read as POLK inh inactive, POLI inh 70.8µM, TDP1 inh inactive, Pol beta inh inactive, FEN1 inhibitor inactive and POLH inh inactive.
CC(C)(C)c1ccc(/C=N/Nc2nncn2N)cc1 was read as POLK inh inactive, POLI inh 3.16µM, Pol beta inh inactive, FEN1 inhibitor inactive and POLH inh inactive.
Cc1ccccc1-c1cc(-n2ccnc2)ncn1 was read as POLK inh inactive and TDP1 inh 25.1µM.
Screening N#CC(=Cc1ccc(O)c(O)c1)C(=O)NCc1ccccc1 returned POLK inh inactive, POLI inh 71µM and FEN1 inhibitor inactive.
For CCOc1ccc(N=C2NC(=O)/C(=C/C(=O)OC)S2)cc1 the results were POLK inh inactive, POLI inh inactive, TDP1 inh inactive, Pol beta inh inactive, FEN1 inhibitor inactive and POLH inh inactive.
Screening CS(=O)(=O)c1ccc(C2=C(c3ccccc3)C(=O)OC2)cc1 returned POLK inh inactive, POLI inh inactive, TDP1 inh inactive, FEN1 inhibitor inactive and POLH inh inactive.
Screening O=C(NCCn1cc(SCc2ccccc2)c2ccccc21)c1cccs1 returned POLK inh inconclusive, POLI inh 89.1µM, TDP1 inh inactive, Pol beta inh inactive, FEN1 inhibitor 89.1µM and POLH inh inactive.
Screening CC(=O)Nc1ccc(SC[C@H](Cc2ccccc2)N2CC[C@@H](N)CCC2=O)cc1 returned POLK inh inactive, POLI inh inactive and FEN1 inhibitor inactive.
Screening N#CC1=C(N)n2c(s/c(=C\c3ccco3)c2=O)=C(C#N)C1c1ccco1 (configuration not stated) returned POLK inh 22.4µM, POLI inh 7.94µM, TDP1 inh inconclusive, Pol beta inh 7.08µM, FEN1 inhibitor 44.7µM and POLH inh 3.16µM.
CCOC(=O)c1c(C)sc(-c2c(-c3cccc(Cl)c3)[nH]c3c2c(=O)n(C)c(=O)n3C)c1O was read as POLK inh inactive, POLI inh 79.4µM, TDP1 inh inactive, Pol beta inh inactive and FEN1 inhibitor inactive.
O=C1NC(=S)S/C1=C\c1coc2ccc(O)cc2c1=O was read as POLK inh inactive, POLI inh inconclusive, Pol beta inh inconclusive, FEN1 inhibitor inactive and POLH inh 50.1µM.
For COC1CC2CCC(C)[C@](O)(O2)C(=O)C(=O)N2CCCCC2C(=O)OC(C(C)CC2CCC(O)C(OC)C2)CC(=O)C(C)/C=C(/C)C(O)C(OC)C(=O)C(C)CC(C)C=CC=C/C=C\1C (some centres not stated) the results were POLK inh inactive[19.4 µM].
`Cc1ccc(C)c(-c2[nH]c3c(c2-c2c(-n4cccc4)n(C)c(=O)n(C)c2=O)c(=O)n(C)c(=O)n3C)c1` gave POLK inh inactive, POLI inh inactive, TDP1 inh inactive, Pol beta inh inactive, FEN1 inhibitor inactive and POLH inh inactive.
For Cc1ccc(CSc2nnc(-c3cccc4ccccc34)o2)cc1 the results were POLK inh inactive, POLI inh inactive, TDP1 inh 44.7µM, FEN1 inhibitor inactive and POLH inh inactive.
`COc1ccc(C=O)cc1COc1c(F)c(F)cc(F)c1F` gave POLK inh inactive, POLI inh inactive, TDP1 inh inactive, Pol beta inh inactive, FEN1 inhibitor inactive and POLH inh inactive.
Screening Cc1ccc(S(=O)(=O)/N=C2/NC(=O)/C(=C\c3ccco3)S2)cc1 returned POLK inh inactive, POLI inh inactive, TDP1 inh inactive, Pol beta inh inactive, FEN1 inhibitor inactive and POLH inh inconclusive.
For Nc1c(N=Nc2ccc([N+](=O)[O-])cc2)c(S(=O)(=O)O)cc2cc(S(=O)(=O)O)c(/C=C/c3ccccc3)c(O)c12 the results were POLK inh 32µM, POLI inh 25µM and FEN1 inhibitor 11µM.
Screening O=C(CCc1c[nH]c2ccccc12)NCCc1ccccc1 returned POLK inh inactive, POLI inh inactive, TDP1 inh inactive[0.0935 µM], Pol beta inh inactive, FEN1 inhibitor inactive and POLH inh inactive.
CC(=O)Nc1ccc(/C=C/c2ccccn2)cc1 was read as POLK inh inactive, POLI inh inactive and FEN1 inhibitor inactive.
COc1ccc(/C=N\NC(=O)c2cc3c(ccc4ccccc43)o2)cc1O was read as POLK inh inactive, POLI inh 28.2µM, Pol beta inh inactive, FEN1 inhibitor inconclusive and POLH inh 50.1µM.
`COCCCN(C(=O)c1cc(Cl)nc2ccccc12)c1c(N)n(Cc2ccccc2)c(=O)[nH]c1=O` gave POLK inh inactive, POLI inh inactive, TDP1 inh inactive, FEN1 inhibitor inactive and POLH inh inactive.
Screening C[n+]1c(/C=C/c2ccc(F)cc2)ccc2ccccc21 returned POLK inh inactive, POLI inh inactive and FEN1 inhibitor inconclusive.
For CCNc1cc(Nc2c(C)n(C)n(-c3ccccc3)c2=O)c([N+](=O)[O-])c2nonc12 the results were POLK inh inactive, POLI inh inactive, TDP1 inh inactive, Pol beta inh inactive, FEN1 inhibitor inactive and POLH inh inactive.
